Experimental findings from PubChem BioAssay (NCATS) are described below.

Assay [1] deals with Cytochrome P450 3A4 (Homo sapiens) (UniProt P08684). In words: qHTS Assay for Inhibitors and Substrates of Cytochrome P450 3A4 (AID 884). Further: nearly all actives have a fitted effect of over 50% in size. Further: potency means the concentration at half of the fitted maximal effect. On activity change, negative = inhibition: on the % scale 0 is the no-effect control and ±100 the full control effect. An outline of the steps: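 20 nM human CYP3A4 with 25 uM Luciferin-PPXE (at KM) in 200 mM KPO4, preincubated 10 min with compound; NADPH regeneration started a 60 min RT reaction. Luciferin detected by luminescence, normalized to 57 uM ketoconazole as full inhibition.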
Cytochrome P450 3A4 (Homo sapiens), sequence (P08684 whole entry, looked up): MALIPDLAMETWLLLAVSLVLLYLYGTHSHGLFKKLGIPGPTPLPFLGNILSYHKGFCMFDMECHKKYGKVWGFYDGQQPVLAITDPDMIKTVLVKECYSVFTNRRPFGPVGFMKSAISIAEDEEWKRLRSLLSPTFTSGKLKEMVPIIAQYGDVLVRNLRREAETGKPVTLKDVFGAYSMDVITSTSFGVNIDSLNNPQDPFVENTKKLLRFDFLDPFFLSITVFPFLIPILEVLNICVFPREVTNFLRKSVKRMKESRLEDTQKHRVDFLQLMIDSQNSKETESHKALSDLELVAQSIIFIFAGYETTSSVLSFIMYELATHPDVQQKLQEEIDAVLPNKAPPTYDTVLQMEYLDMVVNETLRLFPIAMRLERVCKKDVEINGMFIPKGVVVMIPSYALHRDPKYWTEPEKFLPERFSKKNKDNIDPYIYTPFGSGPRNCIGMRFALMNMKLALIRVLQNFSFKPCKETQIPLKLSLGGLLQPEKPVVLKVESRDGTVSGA
A general note: Quantitative high-throughput screening tests each substance at several concentrations.

Assay [2] is described as follows: qHTS Assay for Lipid Storage Modulators (AID 1519; calls by dose curve; on activity change, negative = inhibition: on the % scale 0 is the no-effect control and ±100 the full control effect). Conditions: Drosophila S3 cells, BODIPY lipid droplet/cell ratio, laser cytometry, cells loaded with oleic acid; for activity change, negative = inhibition: at 57.5 µM (top of the series). An outline of the steps: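 Cells seeded at 5,000 per well were treated with compounds over a concentration series and loaded with oleic acid (400 uM, as added). Lipid droplet fluorescence (488 nm excitation, 500-530 nm channel) was read by laser-scanning cytometry and normalized to 20 uM Triacsin C.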

The target in assay [3] is Ubiquitin carboxyl-terminal hydrolase 1 (Homo sapiens) (UniProt O94782). Description: Inhibitors of USP1/UAF1: Pilot qHTS (AID 504865).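 Further: rhodamine fluorescence freed from ubiquitin-rhodamine substrate followed over time; top concentration of the series differs between compounds; on the % scale 0 is the no-effect control and ±100 the full control effect; nearly all actives have a fitted effect of over 35% in size.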 An outline of the steps: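 Kinetic fluorescence assay: 1nM USP1/UAF1, 15 min compound preincubation, then 150nM Ub-Rho; 480/540 nm.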
Ubiquitin carboxyl-terminal hydrolase 1 (Homo sapiens), sequence (O94782 whole entry, looked up): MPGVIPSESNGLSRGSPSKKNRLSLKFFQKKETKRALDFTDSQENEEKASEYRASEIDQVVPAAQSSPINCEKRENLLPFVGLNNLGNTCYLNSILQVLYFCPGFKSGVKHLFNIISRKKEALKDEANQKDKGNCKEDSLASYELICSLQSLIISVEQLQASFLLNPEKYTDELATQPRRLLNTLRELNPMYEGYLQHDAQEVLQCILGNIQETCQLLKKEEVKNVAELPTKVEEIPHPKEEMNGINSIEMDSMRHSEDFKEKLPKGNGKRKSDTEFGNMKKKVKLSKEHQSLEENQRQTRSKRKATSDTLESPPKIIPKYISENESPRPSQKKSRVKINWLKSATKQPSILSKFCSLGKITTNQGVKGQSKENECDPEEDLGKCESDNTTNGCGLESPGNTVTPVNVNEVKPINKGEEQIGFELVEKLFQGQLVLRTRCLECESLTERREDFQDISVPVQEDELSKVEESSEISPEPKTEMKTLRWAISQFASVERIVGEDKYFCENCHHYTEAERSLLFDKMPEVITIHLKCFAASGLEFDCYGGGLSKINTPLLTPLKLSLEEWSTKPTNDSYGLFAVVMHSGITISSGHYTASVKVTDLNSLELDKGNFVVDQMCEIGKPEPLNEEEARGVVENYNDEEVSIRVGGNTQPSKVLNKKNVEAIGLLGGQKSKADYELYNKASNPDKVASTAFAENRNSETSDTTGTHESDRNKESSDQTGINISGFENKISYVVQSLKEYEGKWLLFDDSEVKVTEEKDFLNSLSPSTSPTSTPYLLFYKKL
Assay [4] addresses DNA dC->dU-editing enzyme APOBEC-3G (Homo sapiens) (UniProt Q9HC16). In words: qHTS for inhibitors of Vif-A3G interactions: Validation (AID 588379). Further: 0% is about no effect. In a few lines:
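HeLa cells stably expressing Vif and A3G-eYFP, 700 cells/well, incubated overnight at 37 deg C, then exposed to compound overnight at 37 deg C. Inhibition of Vif-mediated degradation read as increased yellow fluorescence (Ex 488/Em 500-530) by laser-scanning cytometry.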

Assay [5] has as its target Cytochrome P450 3A4 (Homo sapiens) (UniProt P08684). Description: qHTS Assay for Activators of Cytochrome P450 3A4 (AID 885). Further: nearly all actives have a fitted effect of over 65% in size. Further: potency means the concentration at half of the fitted maximal effect. An outline of the steps:
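Steps: enzyme/substrate mix dispensed; compound added, 10 min RT; NADPH regeneration solution added, 60 min RT; luciferin detection buffer stops reaction; 20 min later luminescence measured.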

The nature of assay [6]: Confirmation and Secondary Assay for Modulators of Hemoglobin Beta Chain Splicing at IVS2 654 locus (AID 910).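 Further: HeLa cells stably carrying EGFP split by mutant beta-globin IVS2-654 intron; per-well total GFP intensity by laser scanning cytometry after 2-day treatment; % of control where 0% means no effect.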 In a few lines:
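Readout: per-well total peak green fluorescence (488 nm ex, 500–520 nm em) from objects 5–250 µm, reflecting correct splicing of an EGFP-654 reporter. Compounds were applied for 2 days at 37 °C to overnight-plated HeLa EGFP-654 cells; controls were DMSO and 500 nM IVS2-654 PNA.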

A short description of assay [7]: Confirmation and Secondary Assay for Modulators of Hemoglobin Beta Chain Splicing at IVS2 705 locus (AID 930).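 Further: HeLa cells stably expressing the EGFP-705 splicing reporter; % of control where 0% means no effect.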 In a few lines: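 Assay measures total GFP intensity per well in HeLa EGFP-705 cells after 2 days with compound; mis-splicing normally truncates EGFP, so fluorescence indicates corrected splicing.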
Where [8] appears, read: measured here: cell count channel max response.
Where [9] appears, read: measured here: lipid channel max response.

Records with an inconclusive call do not appear. Calls of active or inactive are those of the source. Unless noted, the call rests on the fitted dose curve; in most records, active means well fitted curve in the direction sought with a large enough effect; inconclusive means small, poorly fitted or top-dose-only effect, or another doubt; inactive means no such curve, though single readings can be large; an effect the other way counts as inactive or inconclusive.

DNA dC->dU-editing enzyme APOBEC-3G (Homo sapiens), sequence (Q9HC16 whole entry, looked up): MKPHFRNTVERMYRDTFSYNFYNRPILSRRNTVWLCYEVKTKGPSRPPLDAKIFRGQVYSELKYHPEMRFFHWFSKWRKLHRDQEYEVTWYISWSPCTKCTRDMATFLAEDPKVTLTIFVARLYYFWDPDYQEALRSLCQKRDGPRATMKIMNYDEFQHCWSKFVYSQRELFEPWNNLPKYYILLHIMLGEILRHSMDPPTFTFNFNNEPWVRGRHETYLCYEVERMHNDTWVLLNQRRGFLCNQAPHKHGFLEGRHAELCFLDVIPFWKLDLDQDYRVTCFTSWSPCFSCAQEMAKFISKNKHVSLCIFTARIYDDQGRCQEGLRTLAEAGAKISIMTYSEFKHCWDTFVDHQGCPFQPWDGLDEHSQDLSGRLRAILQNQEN

Take `Nc1ccn([C@H]2C[C@H](O)[C@@H](CO)O2)c(=O)n1`: the Potency entry in assay [1] and in assay [3] was “inactive” in each case. For the same molecule, the activity change, negative = inhibition in assay [2] was 0.617% (inactive). Further, the max response is 3.42% in assay [2] (setting [8]) and 2.44% in assay [2] (setting [9]). Besides, in assay [4], the call was inactive.

As to `CC(=O)OC1CC(OC(C)=O)[C@]2(C)C(CC(=O)[C@]3(C)C2CC[C@@]2(C)C(c4ccoc4)OC(=O)C4O[C@@]423)C1(C)C` (some centres not stated), in assay [1], the Potency is 20 µM (active). Also, the Potency result in assay [5], in assay [6], in assay [7] and in assay [3] was “inactive” in each case. For the same molecule, the activity change, negative = inhibition in assay [2] is 4.36% (inactive). The max response in assay [2] (setting [8]) came out at 11.4%; in assay [2] (setting [9]), 20.9%.

`CCN(CC)Cc1ccc(Nc2ccnc3cc(Cl)ccc23)cc1O`: the Potency result in assay [1], in assay [6], in assay [7] and in assay [3] was “inactive” each time. Moreover, the Potency in assay [5] is 7.94 µM (active). In addition, in assay [2], the activity change, negative = inhibition was -0.352% (inactive). Further, the max response came out at 18.7% in assay [2] (setting [8]) and 21.7% in assay [2] (setting [9]).

For the molecule `CC(C)CCCC(C)C1CCC2C3CC=C4CC(O)CCC4(C)C3CCC12C` (configuration not stated), the Potency entry in assay [1] and in assay [3] was “inactive” throughout. Also, the activity change, negative = inhibition in assay [2] was 7.38% (inactive). The max response was determined as 5.9% in assay [2] (setting [8]) and 12% in assay [2] (setting [9]). The molecule was called inactive in assay [4].

Take `C[C@H]1C[C@]2(O[C@@H]2C)C(=O)O[C@@H]2CCN(C)C/C=C(/COC(=O)[C@]1(C)O)C2=O`: the Potency entry in assay [5] and in assay [3] was “inactive” each time. Besides, the activity change, negative = inhibition in assay [2] is -0.98% (inactive). The max response in assay [2] (setting [8]) is -19.3%; in assay [2] (setting [9]), -21.3%. Further, the outcome in assay [4] was inactive.

Take `COc1c(OC)c2occc2c2oc(=O)ccc12`: the Potency in assay [1] is 10 µM (active). In addition, the Potency entry in assay [5], in assay [6], in assay [7] and in assay [3] was “inactive” throughout. In addition, the activity change, negative = inhibition in assay [2] is 12.4% (inactive). Moreover, the max response in assay [2] (setting [8]) came out at 0.397%; in assay [2] (setting [9]), 12.4%.
